Results as given in PubChem BioAssay (EPA / NIEHS).
Inconclusive results are not listed. The source made the active and inactive calls. How the source made its calls, unless noted: active means hit-call score of the fitted dose curve at least 0.9, where 1 is the maximum; inactive means score below 0.9.

Experiments:
[1] = CCTE_Padilla_ZF_Score.General: CCTE's 144 Hour Post-fertilization zebrafish Assay Score for General Malformation, Padilla Lab (AID 2284411)
Summary of the method: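 Malformation, death and hatching were scored at 6 dpf by two blinded observers under a stereo microscope. Embryos were dosed singly from 6-8 hpf in sealed plates of 10% Hanks' at 26C and rinsed on 5 dpf; DMSO baseline.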

[2] = molecular target: human Norepinephrine Transporter (NET), SLC6A2 (gene 6530) (UniProt P23975); test: NVS_TR_hNET: NovaScreen (NVS) Transporter Assay for human Norepinephrine Transporter (NET) (AID 2283377; active means hit-call score of the fitted dose curve at least 0.9, where 1 is the maximum;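 further: cell-free membrane protein extracted from CHO cells expressing human NET; displacement of radioligand from human NET seen as loss of scintillation signal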)
human Norepinephrine Transporter (NET), SLC6A2 (gene 6530), sequence (P23975 whole entry, looked up): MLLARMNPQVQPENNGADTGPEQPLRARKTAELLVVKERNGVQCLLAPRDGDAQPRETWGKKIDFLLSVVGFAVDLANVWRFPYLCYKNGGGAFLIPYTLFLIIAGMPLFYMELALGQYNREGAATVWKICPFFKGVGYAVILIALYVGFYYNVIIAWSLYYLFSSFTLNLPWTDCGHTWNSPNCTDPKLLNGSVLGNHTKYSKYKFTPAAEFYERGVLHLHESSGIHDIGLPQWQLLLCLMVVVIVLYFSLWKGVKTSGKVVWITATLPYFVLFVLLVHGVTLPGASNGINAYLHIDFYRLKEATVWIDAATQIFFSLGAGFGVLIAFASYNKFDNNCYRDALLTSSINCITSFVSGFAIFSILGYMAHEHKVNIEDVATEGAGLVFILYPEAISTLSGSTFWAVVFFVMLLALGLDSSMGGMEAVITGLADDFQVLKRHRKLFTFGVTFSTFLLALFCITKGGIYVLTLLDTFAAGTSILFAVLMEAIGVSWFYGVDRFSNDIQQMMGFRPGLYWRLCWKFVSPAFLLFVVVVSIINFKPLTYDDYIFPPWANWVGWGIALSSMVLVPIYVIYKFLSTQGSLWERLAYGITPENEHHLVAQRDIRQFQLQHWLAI
Summary of the method: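 Single-concentration duplicate screen at 25 uM, then concentration-response for actives; displacement of specific radioligand from human NET in CHO membrane extracts, filter-based scintillation detection at 1 h relative to DMSO.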

[3] = BSK_3C_Vis: BioMAP Diversity Plus: 3C Assay for Morphology Visualization (AID 2283025); settings: primary human endothelial cells (HUVEC);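 further: fitted both ways so gain or loss versus DMSO counts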;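 on AC50: light microscopy image of cell morphology used as background control; cells imaged 24 h after dosing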
Summary of the method: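 HUVEC, 3C system; light microscopy of morphology at 24 h post-dose. Bidirectional fit vs DMSO baseline. Secondary readout, background-control function.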

[4] = read-out: Transforming growth factor beta 1 (TGFb1), TGFB1 (gene 7040); test: BSK_BE3C_TGFb1: BioMAP Diversity Plus: BE3C Assay for Transforming growth factor beta 1 (TGFb1) Biomarker Activity (AID 2283036;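 further: TGF-b1 protein level measured by ELISA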); settings: primary human bronchial epithelial cells; actives raise or lower the signal
Summary of the method: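 Read-out: ELISA for TGF-b1 in primary human bronchial epithelial cultures, 24 h post-dose. Bidirectional curve fitting vs DMSO control; gain or loss of signal both scored.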

[5] = read-out: Transforming growth factor beta 1 (TGFb1), TGFB1 (gene 7040); test: BSK_KF3CT_TGFb1: BioMAP Diversity Plus: KF3CT Assay for Transforming growth factor beta 1 (TGFb1) Biomarker Activity (AID 2283072); settings: primary human keratinocytes with fibroblasts; actives raise or lower the signal
Summary of the method: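 Read-out: ELISA for TGF-b1 in keratinocyte/foreskin fibroblast human skin co-culture, 24 h after dosing; bidirectional curve fit vs DMSO baseline; gain or loss of signal scored.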

[6] = molecular target: D(1A) dopamine receptor (Homo sapiens) (UniProt P21728); test: NVS_GPCR_hDRD1: NovaScreen (NVS) G Protein-Coupled Receptor Assay for human Dopamine Receptor D1 (DRD1) (AID 2283269; active means hit-call score of the fitted dose curve at least 0.9, where 1 is the maximum)
D(1A) dopamine receptor (Homo sapiens), sequence (P21728 whole entry, looked up): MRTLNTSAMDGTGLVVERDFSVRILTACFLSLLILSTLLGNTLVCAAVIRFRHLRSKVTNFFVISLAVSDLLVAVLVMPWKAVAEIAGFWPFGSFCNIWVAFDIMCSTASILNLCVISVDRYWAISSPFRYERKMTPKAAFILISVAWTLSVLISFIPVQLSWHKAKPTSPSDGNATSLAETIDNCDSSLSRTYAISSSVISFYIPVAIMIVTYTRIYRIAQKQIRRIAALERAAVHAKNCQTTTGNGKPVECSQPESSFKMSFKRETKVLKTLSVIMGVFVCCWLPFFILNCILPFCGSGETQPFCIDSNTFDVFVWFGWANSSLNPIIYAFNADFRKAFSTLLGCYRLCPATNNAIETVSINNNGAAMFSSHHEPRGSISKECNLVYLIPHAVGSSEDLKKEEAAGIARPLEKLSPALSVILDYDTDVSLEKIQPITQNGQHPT
Summary of the method: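 Radioligand displacement binding on membranes/protein extracted from HEK293 expressing human D1, cell-free; read 1 h after dosing by filter-based scintillation counting. Primary screen in duplicate at 25 uM, actives followed up in concentration series; signal loss versus DMSO baseline.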

[7] = molecular target: human Dopamine Transporter (DAT), SLC6A3 (gene 6531) (UniProt Q01959); test: NVS_TR_hDAT: NovaScreen (NVS) Transporter Assay for human Dopamine Transporter (DAT) (AID 2283374; active means hit-call score of the fitted dose curve at least 0.9, where 1 is the maximum;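 further: activity means loss of bound radioligand signal relative to DMSO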)
human Dopamine Transporter (DAT), SLC6A3 (gene 6531), sequence (Q01959 whole entry, looked up): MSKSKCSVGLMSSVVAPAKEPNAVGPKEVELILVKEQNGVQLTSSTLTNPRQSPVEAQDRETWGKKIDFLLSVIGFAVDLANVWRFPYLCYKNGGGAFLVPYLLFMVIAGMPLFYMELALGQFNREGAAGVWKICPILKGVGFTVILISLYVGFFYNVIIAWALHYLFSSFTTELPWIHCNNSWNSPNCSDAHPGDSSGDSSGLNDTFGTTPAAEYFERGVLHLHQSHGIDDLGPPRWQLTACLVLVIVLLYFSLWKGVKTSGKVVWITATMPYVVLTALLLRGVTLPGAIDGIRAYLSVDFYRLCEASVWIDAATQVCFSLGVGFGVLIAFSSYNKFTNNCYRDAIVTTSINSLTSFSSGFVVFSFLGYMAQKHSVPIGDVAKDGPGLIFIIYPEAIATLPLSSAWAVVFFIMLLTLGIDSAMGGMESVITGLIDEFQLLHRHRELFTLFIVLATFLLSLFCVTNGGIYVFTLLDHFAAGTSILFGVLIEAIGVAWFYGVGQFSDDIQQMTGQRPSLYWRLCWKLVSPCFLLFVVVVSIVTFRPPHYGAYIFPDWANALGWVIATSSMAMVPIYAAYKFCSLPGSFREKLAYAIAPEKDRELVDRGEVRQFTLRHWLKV
Summary of the method: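 Duplicate single-point screening at 25 uM preceded concentration-series follow-up of actives. Binding was measured by competitive displacement of a radioligand from DAT protein, filter-counted by scintillation 1 h after dosing. Decrease relative to DMSO taken as activity.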

[8] = CCTE_Mundy_HCI_Cortical_Synap_Neur_Matur_NeuriteSpotCountPerNeuriteLength: CCTE's Synaptogenesis and Neurite Maturation Assay in rat cortical cells for Neurite Spot Count per Neurite Length, Mundy Lab (AID 2284210)
Summary of the method: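 Synaptophysin spots per unit neurite length, measured by automated imaging of MAP2/synaptophysin/Hoechst-stained neurons. Cultures from rat cortex received chemical at DIV 7 with media change through DIV 12; glial growth arrested by AraC at DIV 5; DMSO baseline.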

[9] = CCTE_Mundy_HCI_Cortical_Synap_Neur_Matur_BPCount: CCTE's Synaptogenesis and Neurite Maturation Assay in rat cortical cells for Branch Point Count, Mundy Lab (AID 2284211)
Summary of the method: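 In this multiplexed morphology assay, cortical cells from rat receive chemicals at DIV 7 and are fixed at DIV 12, then immunostained and imaged; branch points are counted, with DMSO as baseline.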

[10] = CCTE_Mundy_HCI_Cortical_NOG_NeuriteCount: CCTE's Neurite Outgrowth Assay in rat cortical cells for Neurite Count, Mundy Lab (AID 2284212);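 further: cells fixed about two days after chemical exposure began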
Summary of the method: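 Rat cortical primary cells; compound added 2 h post-plating, 1/10 dilution of working solution. Anti-betaIII-tubulin/AF488 ICC; ArrayScan neurite count vs DMSO.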

[11] = CCTE_Mundy_HCI_Cortical_NOG_NeuriteLength: CCTE's Neurite Outgrowth Assay in rat cortical cells for Neurite Length, Mundy Lab (AID 2284213);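 on AC50: neurites imaged about 48 to 50 h after chemical exposure began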
Summary of the method: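 First, rat primary cortical cells were plated and, 2 h later, given test chemical as a 1/10 dilution. Finally, βIII-tubulin immunostaining enabled automated imaging of neurite length.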

[12] = CCTE_Mundy_HCI_Cortical_Synap_Neur_Matur_NeuriteLength: CCTE's Synaptogenesis and Neurite Maturation Assay in rat cortical cells for Neurite Length, Mundy Lab (AID 2284214)
Summary of the method: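 Read-out: high-content imaging of MAP2-labelled neurites, with synaptophysin and Hoechst co-stain, in rat cortical cultures fixed at DIV 12. Activity fitted in positive direction relative to DMSO baseline.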

[13] = CCTE_Mundy_HCI_Cortical_Synap_Neur_Matur_NeuriteSpotCountPerNeuron: CCTE's Synaptogenesis and Neurite Maturation Assay in rat cortical cells for Neurite Spot Count per Neuron Count, Mundy Lab (AID 2284215)
Summary of the method: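 Rat primary cortical cells received AraC at DIV 5, then chemicals with a media change at DIV 7, and were fixed at DIV 12. Synaptophysin puncta on MAP2-stained neurites per neuron were counted by high-content imaging, fitted relative to DMSO.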

[14] = CCTE_Mundy_HCI_Cortical_Synap_Neur_Matur_NeuriteCount: CCTE's Synaptogenesis and Neurite Maturation Assay in rat cortical cells for Neurite Count, Mundy Lab (AID 2284222)
Summary of the method: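 Rat primary cortical cells; AraC added at DIV 5, chemicals dosed with media change at DIV 7 through DIV 12. MAP2/synaptophysin/Hoechst immunostaining, high-content imaging of neurite number; fitted relative to DMSO.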

[15] = CCTE_Mundy_HCI_Cortical_Synap_Neur_Matur_CellBodySpotCount: CCTE's Synaptogenesis and Neurite Maturation Assay in rat cortical cells for Cell Body Spot Count, Mundy Lab (AID 2284223)
Summary of the method: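 Rat primary cortical cultures received AraC at DIV 5 to arrest glia, were dosed with chemical at DIV 7 with media change, and were fixed at DIV 12 (288.33 h). Synaptophysin puncta on MAP2-positive cell bodies per neuron were counted by high-content imaging versus DMSO.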

[16] = CCTE_Mundy_HCI_Cortical_NOG_BPCount: CCTE's Neurite Outgrowth Assay in rat cortical cells for Branch Point Count, Mundy Lab (AID 2284237);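 on AC50: branch points counted about two days after chemical exposure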
Summary of the method: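 Measured 50.33 h after dosing, this morphology endpoint uses rat primary cortical cultures labelled for betaIII-tubulin. Branch points are quantified by high-content imaging, with DMSO as negative control and baseline.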

[17] = CCTE_Mundy_HCI_hNP1_Casp3_7: CCTE's Caspase-Glo 3/7 Assay in human neuroprogenitor cells for Apoptosis, Mundy Lab (AID 2284240)
Summary of the method: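 Apoptosis is scored by activated caspase-3/7 luminescence in WA09-derived neural progenitor cells, measured 26.5 h after chemical dosing. Values represent gain of signal relative to DMSO vehicle.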

[18] = CCTE_Mundy_HCI_hNP1_CellTiter: CCTE's Cell Titer-Glo 2 Assay in human neuroprogenitor cells for Viability, Mundy Lab (AID 2284241; active means hit-call score of the fitted dose curve at least 0.9, where 1 is the maximum;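 on AC50: a hit is a drop in ATP luminescence versus DMSO meaning reduced viability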)
Summary of the method: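 Human neural progenitor cells (hNP1, WA09-derived) were plated on poly-L-ornithine/laminin and grown 40 to 44 hours at 37 °C, 5% CO2 before chemical addition. Twenty-four hours later, ATP was measured by CellTiter-Glo luminescence; loss of signal versus DMSO indicates reduced viability.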

[19] = TOX21_PR_LUC_Followup_Antagonist_viability: Viability Assessment in the Tox21 HEK293 Progesterone Receptor (PR) Antagonism Luciferase Follow-Up Assay (AID 2283940; active means hit-call score of the fitted dose curve at least 0.9, where 1 is the maximum)
Summary of the method: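 Read-out: CellTiter-Glo ATP luminescence, loss of signal taken as reduced viability. Cells: HEK293-PR-A-luc, 3,000/well, 5 h settling, then 16 h compound exposure at 37C, 0% CO2.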

[20] = TOX21_PR_LUC_Followup_Agonist_viability: Viability Assessment in the Tox21 HEK293 Progesterone Receptor (PR) Agonism Luciferase Follow-Up Assay (AID 2283941; active means hit-call score of the fitted dose curve at least 0.9, where 1 is the maximum;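 further: loss of signal means cytotoxicity so actives lower viability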)
Summary of the method: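 Cytotoxicity counter-screen: ATP content by CellTiter-Glo luminescence, loss of signal = reduced viability. HEK293-PR-A-luc, 3,000 cells/well, compound exposure 16 h, 37C.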

Measured: AC50

OC(C(F)(F)F)(C(F)(F)F)C(O)(C(F)(F)F)C(F)(F)F
active: [1] 1.18 µM

COc1ccc2ccccc2c1
active: [2] 25 µM

CN(C)CCC(c1ccc(Cl)cc1)c1ccccn1 (stereo not given)
active: [6] 12.1 µM | [7] 2.54 µM | [2] 7.29 µM
not listed: [19] | [20]
inactive: all other assays above

CC(=[OH+])/C=C(/C)[O-].CC(=[OH+])/C=C(/C)[O-].CC(=[OH+])/C=C(/C)[O-].[Fe]
inactive: [6]

CCC(C)NC(N)=O (stereo not given)
active: [7] 26.9 µM

CCCCCCCCCCC1CO1 (stereo not given)
inactive: [4]
active: [3] 37.8 µM | [5] 30.3 µM

Oc1ccc2c(c1)Cc1ccccc1-2
inactive: [19]

CC(O)(c1ccc(Cl)cc1)c1ccc(Cl)cc1
inactive: [20]

CNCCC(Oc1ccc(C(F)(F)F)cc1)c1ccccc1 (stereo not given)
inactive: [15]
active: [8] 12 µM | [9] 6.57 µM | [10] 14.7 µM | [11] 12.2 µM | [12] 6.03 µM | [13] 8.96 µM | [14] 11.6 µM | [16] 10.9 µM | [17] 12.7 µM | [18] 20.7 µM

CC(COc1ccccc1)N(CCCl)Cc1ccccc1 (stereo not given)
inactive: [19] | [20]
